PubChem BioAssay (EPA / NIEHS)
Values joined by “and” are separate entries in the source; they are usually repeats but may differ in a detail not shown here. Equal values may be shown once. A structure can be active in one record and inactive in another. Active and inactive are the calls of the source. The calls were made as follows: active = hit-call score of the fitted dose curve at least 0.9, where 1 is the maximum; inactive = score below 0.9.

Read-out: Interleukin 17A (IL17A), IL17A (gene 3605)
Assay: BSK_BT_xIL17A: BioMAP Diversity Plus: BT Assay for Interleukin 17A (IL17A) Biomarker Activity (AID 2284229)
Details: primary human B cells with PBMC
Procedure: BSK_BT is a cell-based, multiplexed-readout assay that uses B cell and peripheral blood mononuclear cells, a human vascular primary cell co-culture, with measurements taken at 24 hours after chemical dosing in a microplate: 96-well plate.BSK_BT_xIL17A is an assay component measured in the BSK_BT assay. It measures secreted IL-17A related to regulation of gene expression using LumineX xMAP technology.Data from the assay component BSK_BT_xIL17A was analyzed at the endpoint, BSK_BT_xIL17A, in the positive analysis fitting direction relative to DMSO as the negative control and baseline of activity. Using a type of cytokine quantitation reporter, gain or loss-of-signal activity can be used to understand protein changes. To generalize the intended target to other relatable targets, this assay endpoint is annotated to the 'cytokine' intended target family, where the subfamily is 'interleukins'.
The levels of cell surface (or secreted, indicated by the prefix "s") biomarker endpoints were measured by ELISA. Overt cytotoxicity to cells in confluent adherent cultures (all systems other than the BT system) was assessed by measuring total protein levels using sulforhodamine B (SRB) staining in parallel cultures at the time of biomarker measurements, indicated as SRB endpoints. For proliferation assays for adherent cell types, individual cell types are cultured at sub-confluence and relative cell numbers quantified by SRB staining at time points optimized for each system (48 h: 3C and CASM3C systems; 72 h: BT and HDF3CGF systems; 96 h: SAg system). SRB was performed by staining cells with 0.1% SRB after fixation with 10% TCA and reading wells at 560 nm.Viability and proliferation of PBMC (T cells) was quantified by Alamar Blue reduction for the SAg and BT systems. For PBMC viability (referred to as PBMC Cytotoxicity within the assay endpoint names), cells were plated (75,000/well in a 96-well plate) and then chemical samples added for 1 h before addition of activators, SEB and TSST-1 (20 ng/mL final concentration each). Cells were incubated for 90 h. Then, Alamar Blue (20 uL/well) (Invitrogen, Cat DAL1100) was added for 6 h, and the plates were read with a fluorescence microplate reader at 546/580 nm (excitation/emission). For PBMC proliferation, cells were plated and activated as above but incubated for only 16 h prior to addition of Alamar Blue. Plates were read after 6 h.

| Compound | outcome | AC50 |
| --- | --- | --- |
| CCOP(=S)(OCC)SCn1nnc2ccccc2c1=O | inactive | – |
| C=CC(=O)OCC(F)(F)C(F)F | – | 30 µM (active) and 31.8 µM (active) |
| CCCCOCCOP(=O)(OCCOCCCC)OCCOCCCC | inactive | – |
| O=C(O)C=CC(F)(C(F)(F)F)C(F)(F)F | inactive | – |
| N#Cc1cc([N+](=O)[O-])ccc1N | inactive | – |
| NC(=O)C(F)(F)C(F)(F)F | inactive | – |
| O=S(=O)(F)C(F)(F)C(F)(F)C(F)(F)C(F)(F)C(F)(F)C(F)(F)C(F)(F)C(F)(F)F | inactive | – |
| O=C(O)C(F)(OC(F)(F)C(F)(F)C(F)(F)F)C(F)(F)F (centres undefined) | inactive | – |
| Nc1ccc([N+](=O)[O-])cc1Cl | inactive | – |
| O=c1ssc(Cl)c1Cl | – | 4.51 µM (active) |
| CC(Cl)CN(C)C (centres undefined) | inactive | – |
| OCC(F)(F)OC(F)(F)C(F)(F)OC(F)(F)CO | inactive | – |
| FC(F)(F)C(F)(C(F)(F)F)C(F)(F)C(F)(F)CC1CO1 (centres undefined) | inactive | – |
| OCC(F)(F)OC(F)(F)C(F)(F)OC(F)(F)C(F)(F)OC(F)(F)CO | inactive | – |
| CCOP(=S)(NC(C)C)Oc1ccccc1C(=O)OC(C)C (centres undefined) | inactive | – |
| CCOP(=S)(OCC)SCSc1ccc(Cl)cc1 | inactive | – |
| O=C(O)C(F)(F)OC(F)(F)C(F)(F)OC(F)(F)F | inactive | – |
| O=P(OCC(Br)CBr)(OCC(Br)CBr)OCC(Br)CBr (centres undefined) | – | 17.4 µM (active) |
| O=C(O)C(F)(F)OC(F)(F)C(F)(F)OC(F)(F)C(=O)O | inactive | – |

| Compound | outcome | AC50 |
| --- | --- | --- |
| CC(C)Nc1ccc(Nc2ccccc2)cc1 | – | 3.17 µM (active) |
| CCCCC(CC)COP(=O)(Oc1ccccc1)Oc1ccccc1 (centres undefined) | – | 20 µM (active) |
| OCC(F)(F)OC(F)(F)C(F)(F)OC(F)(F)C(F)(F)OC(F)(F)F | inactive | 49.2 µM (active) |
| COC(=O)C(F)(F)C(F)(F)OC(F)(C(F)(F)F)C(F)(F)OC(F)=C(F)F (centres undefined) | inactive | – |
| COP(N)(=S)OC | inactive | – |
| ClC(Cl)=C(c1ccc(Cl)cc1)c1ccccc1Cl | – | 27.3 µM (active) |
| O=C(O)C(F)(F)C(F)(F)C(=O)O | inactive | – |
| C=CC(=O)OCC(CC)(COC(=O)C=C)COC(=O)C=C | – | 2.18 µM (active) |
| Cc1ccc2c(c1N)C(=O)c1ccccc1C2=O | inactive | – |
| CCCCC(CC)COC(=O)c1c(Br)c(Br)c(Br)c(Br)c1C(=O)OCC(CC)CCCC (centres undefined) | inactive | – |
| c1ccc2c(c1)sc1ccccc12 | inactive | – |
| CC(C)(C)c1ccccc1OP(=O)(Oc1ccccc1)Oc1ccccc1 | – | 24 µM (active) |
| N#Cc1c(-c2ccc(Cl)cc2)[nH]c(C(F)(F)F)c1Br | – | 1.14 µM (active) |
| COP(=O)(O)OC | inactive | – |
| CC(O)C(F)(F)C(F)(F)F (centres undefined) | inactive | – |
| CCOP(=S)(S)OCC | inactive | – |
| CCOP(=S)(OCC)SCS(=O)(=O)CC | inactive | – |
| Cc1c([N+](=O)[O-])cc2c(c1[N+](=O)[O-])C(C)(C)CC2(C)C | inactive | – |
| O=S1(=O)OCC2C(CO1)C1(Cl)C(Cl)=C(Cl)C2(Cl)C1(Cl)Cl (centres undefined) | – | 16.1 µM (active) |
